Measurements taken from PubChem BioAssay.
Where “and” joins values, the source holds several entries; their conditions need not be identical. Identical values can stand only once. Some compounds were tested as several samples or in several runs, with calls that do not always agree. Calls of active or inactive are those of the source.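 Rule for the calls, unless noted: active = compounds that lower viability of the colon cancer cells in the luminescence readout, with no numeric limit stated; inactive = the rest.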

Experiments:
[1] = Wnt pathway potentiators raising nuclear beta-catenin – imaging, WNT3A-conditioned medium, mouse C2C12, NPC library, primary screen (AID 1117326; in the data active = nuclear beta-catenin stimulation mostly above about 4.2%, no sharp cut-off; inactive = mostly below about 10%; note: reference of the scale not given here); conditions: stronger effect = higher value
[2] = stimulators of insulin release from INS-1E, primary screen, cell-based, 5 mM glucose, NPC library (AID 1117329;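 active = compound raises insulin release from rat beta cells at 5 mM glucose, no numeric limit stated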; note: reference of the scale not given here); conditions: rat INS-1E insulin secretion, at 10 µM, stronger effect = higher value
[3] = growth inhibition of GSK3B-pretreated HCT116 cells – cell-based, CellTiter-Glo, 0.2 to 20 µM (AID 1117336;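 active = compounds lowering colon cancer cell viability after pretreatment blocking the GSK3B kinase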); conditions: HCT116 viability after GSK3B inhibitor, at 20 µM, stronger effect = higher value
[4] = inhibition of endothelial tube formation, primary screen, imaging, VEGF stimulated, CD31 staining, tube area, NPC library (AID 1117340;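 active = compound that reduces growth-factor-driven endothelial tube area in a mixed cell culture, no cutoff stated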); conditions: VEGF-stimulated ADSC/ECFC co-culture, at 10 µM, stronger effect = higher value
[5] = GLP1 release stimulators, primary, NCI-H716, NPC library (AID 1117341;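 active = compound raises GLP1 secretion from the human gut endocrine cells, with no numeric limit stated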; note: reference of the scale not given here); conditions: NCI-H716 cells, at 10 µM, stronger effect = higher value
[6] = HCT116 colon cancer cell growth inhibition, primary screen, CellTiter-Glo luminescence, NPC library (AID 1117342;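 active = compounds that lower survival of HCT116 colon cancer cells in the luminescence readout, no numeric limit stated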); conditions: at 20 µM (top of the series)
[7] = reduced SW480 viability measured with CellTiter-Glo, NPC library, primary (AID 1117343); conditions: CellTiter-Glo luminescence; at 20 µM (top of the series)
[8] = NPC library primary testing for decreased DLD-1 cell viability via CellTiter-Glo (AID 1117346;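 active = compounds that lower survival of DLD-1 colon cancer cells in the luminescence readout, no cutoff given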); conditions: DLD-1 viability, CellTiter-Glo luminescence; at 20 µM (top of the series)

| Compound | nuclear beta-catenin stimulation ([1]; at 10 µM) | nuclear beta-catenin stimulation ([1]; stimulation, at 2 µM) | insulin secretion stimulation [2] | viability decrease [3] | tube area decrease [4] | GLP1 secretion stimulation [5] | inhibition of viability [6] | viability decrease (inhibition) [7] | viability decrease (inhibition) [8] |
| --- | --- | --- | --- | --- | --- | --- | --- | --- | --- |
| CC1(C)O[C@@H]2C[C@H]3[C@@H]4CCC5=CC(=O)C=C[C@]5(C)[C@@H]4[C@@H](O)C[C@]3(C)[C@]2(C(=O)CO)O1 | 0.6% (inactive) | 1.2% | -1% (inactive) | -46.1% (inactive) | 4.9% (inactive) | 1.2% (inactive) | -6.5% (inactive) | -17.7% (inactive) | -7.4% (inactive) |
| N[C@H](Cc1c[nH]c2ccccc12)C(=O)O | 0.6% (inactive) | 1% | 2.7% (inactive) | 6.2% (inactive) | 1.5% (inactive) | -2.5% (inactive) | -1.87% (inactive) | 6.5% (inactive) | 1.8% (inactive) |
| N=C(N)n1cccn1 | 0.3% (inactive) | 0% | 9.4% (inactive) | -5.8% (inactive) | 4.7% (inactive) | -3.7% (inactive) | 6.5% (inactive) | 16.1% (inactive) | -2.6% (inactive) |
| Cc1ccc2c(Br)cc(Br)c(O)c2n1 | 43% (active) | 5.5% | 2.4% (inactive) | 91% (active) | 106% (active) | -1.3% (inactive) | 79.2% (active) | 90.3% (active) | 93.3% (active) |
| COC(=O)c1nc(Cl)c(Cl)nc1N | 15.9% (active) | 84.9% | 2.2% (inactive) | 82.2% (active) | 110% (active) | 4.1% (inactive) | 75% (active) | 132% (active) | 101% (active) |
| C[C@H]1O[C@@H](O[C@H]2CC[C@@]3(C)[C@H](CC[C@@H]4[C@@H]3C[C@@H](O)[C@]3(C)[C@@H](C5=CC(=O)OC5)CC[C@]43O)C2)C[C@H](O)[C@@H]1O[C@H]1C[C@H](O)[C@H](O[C@H]2C[C@H](O)[C@H](O[C@@H]3O[C@H](CO)[C@@H](O)[C@H](O)[C@H]3O)[C@@H](C)O2)[C@@H](C)O1 | -1% (inactive) | -0.7% | -0.5% (inactive) | 65% (active) | 108% (active) | 8% (inactive) | 54.5% (active) | 69.4% (active) | 79.5% (active) |
| CCOCCn1c(C2CCN(CCc3ccc(C(C)(C)C(=O)O)cc3)CC2)nc2ccccc21 | -0.1% (inactive) | 1.3% | -0.3% (inactive) | -2.4% (inactive) | 3.7% (inactive) | -2.2% (inactive) | -1.6% (inactive) | -6.3% (inactive) | -10.2% (inactive) |
| O=S(=O)(O)CC(S)CS (stereo not drawn) | -1% (inactive) | -0.1% | -3.4% (inactive) | -25.4% (inactive) | -1.9% (inactive) | -7% (inactive) | 4.3% (inactive) | 3.8% (inactive) | -6.6% (inactive) |
| C=CCN1CCc2nc(N)sc2CC1 | 0.7% (inactive) | 1% | -0.5% (inactive) | -5.1% (inactive) | 7.1% (inactive) | 0.8% (inactive) | -4% (inactive) | 2.6% (inactive) | -3.4% (inactive) |
| O=C(O)CCCC[P+](c1ccccc1)(c1ccccc1)c1ccccc1 | -2.3% (inactive) | -0.2% | 3.5% (inactive) | -11% (inactive) | 7.8% (inactive) | 2.8% (inactive) | -8.2% (inactive) | -3.6% (inactive) | 2.9% (inactive) |
| CCOC(=O)c1c(N)sc2c1CCN(Cc1ccccc1)C2 | 0.4% (inactive) | 0.3% | -0.1% (inactive) | 21.9% (inactive) | 33.8% (inactive) | 0.5% (inactive) | 47.3% (inactive) | 84.1% (active) | 31.8% (active) |
| N[C@H]1CN(c2c(F)cc3c(=O)c(C(=O)O)cn(C4C[C@@H]4F)c3c2Cl)CC12CC2 (stereo partly drawn) | 0.1% (inactive) | 1.9% | 0.95% (inactive) | 40.5% (inactive) | -10.7% (inactive) | -1.5% (inactive) | 34.3% (inactive) | 54.7% (active) | -9.6% (inactive) |
| CC(C)C(=O)Nc1cccc(C2CN3CCSC3=N2)c1 (stereo not drawn) | 1.5% (inactive) | 1.8% | -0.5% (inactive) | -30.9% (inactive) | -4.2% (inactive) | 5% (inactive) | 4.17% (inactive) | 13% (inactive) | -14.4% (inactive) |
| N#C/C(=C1\SCC(c2ccccc2Cl)S1)n1ccnc1 (stereo not drawn) | 2% (inactive) | 2.6% | -2.4% (inactive) | 13.1% (inactive) | 21.9% (inactive) | 0.1% (inactive) | 21.7% (inactive) | 85.4% (active) | 35.2% (inactive) |
| Cc1cc(O)c2ccccc2c1O | 53.2% (active) and 30.1% (inactive) | 1.1% and -0.7% | 5% (inactive) and 0.4% (inactive) | 101% (active) and 99.2% (active) | 74.4% (active) and 26.8% (inactive) | -6.3% (inactive) and -0.9% (inactive) | 102% (active) and 99.5% (active) | 142% (active) and 102% (active) | 104% (active) and 101% (active) |
| CCCCCCCC[N+](C)(C)CCCCCCCC | -3.8% (inactive) | 34.4% | -3% (inactive) | 99.5% (active) | 108% (active) | -2.7% (inactive) | 99.6% (active) | 102% (active) | 101% (active) |

| Compound | nuclear beta-catenin stimulation ([1]; at 10 µM) | nuclear beta-catenin stimulation ([1]; stimulation, at 2 µM) | insulin secretion stimulation [2] | viability decrease [3] | tube area decrease [4] | GLP1 secretion stimulation [5] | inhibition of viability [6] | viability decrease (inhibition) [7] | viability decrease (inhibition) [8] |
| --- | --- | --- | --- | --- | --- | --- | --- | --- | --- |
| CC(C)CCC[C@@H](C)[C@H]1CC[C@H]2[C@@H]3CC=C4C[C@@H](O)CC[C@]4(C)[C@@H]3CC[C@]12C | -0.4% (inactive) | -1% | 1% (inactive) | 26.9% (inactive) | 37.5% (inactive) | -2.1% (inactive) | 43.2% (inactive) | 52.2% (active) | 41.9% (inactive) |
| CCOC(=O)NNc1ccc(N(CC)CC(C)O)nn1 (stereo not drawn) | -1.1% (inactive) | 0.1% | 0.3% (inactive) | -1% (inactive) | -17.2% (inactive) | 1.1% (inactive) | 6.1% (inactive) | 2.6% (inactive) | 1% (inactive) |
| COC(=O)c1cc(S(N)(=O)=O)ccc1OC | 0.9% (inactive) | 1.4% | -0.15% (inactive) | -6.1% (inactive) | 1.6% (inactive) | 0.1% (inactive) | -5.9% (inactive) | -8.9% (inactive) | -2.9% (inactive) |
| O=C(CCCCCCCCC#CI)Oc1ccccc1 | 3% (inactive) | 0.2% | -1.7% (inactive) | 56% (active) | 13% (inactive) | 0.3% (inactive) | -7.3% (inactive) | 68.3% (active) | 63.9% (active) |
| CC(=O)Oc1ccc(C2(c3ccc(OC(C)=O)cc3)Oc3ccccc3NC2=O)cc1 | 54.6% (active) | 9.3% | 19.9% (inactive) | 91.8% (active) | 106% (active) | 1.6% (inactive) | 83.3% (active) | 60.2% (active) | 52.2% (active) |
| Oc1cn2c(n1)Nc1ccc(Cl)c(Cl)c1C2 | 0.1% (inactive) | 2.5% | 0.6% (inactive) | -54.9% (inactive) | 40.1% (active) | 4.1% (inactive) | -2.2% (inactive) | -21.9% (inactive) | -16.9% (inactive) |
| C[N+]1(CC2COC(c3ccccc3)(c3ccccc3)O2)CCCCC1 (stereo not drawn) | 1.5% (inactive) | -0.6% | 6.4% (inactive) | 7.4% (inactive) | -12.8% (inactive) | 0.7% (inactive) | 23.2% (inactive) | 10.8% (inactive) | 0.5% (inactive) |
| CC(C)C[C@@H](N)C(=O)O | 3.4% (inactive) | 1.7% | -0.8% (inactive) | -7.15% (inactive) | 11.2% (inactive) | 0.3% (inactive) | 9.1% (inactive) | 3.6% (inactive) | -1.8% (inactive) |
| COC(=O)C1=C(C)NC(COC(N)=O)=C(C(=O)OC(C)C)C1c1cccc(Cl)c1Cl (stereo not drawn) | 35.5% (inactive) | 0.7% | 8.1% (inactive) | 94.6% (active) | 23.2% (inactive) | 0.3% (inactive) | 99.8% (active) | 123% (active) | 68.5% (active) |
| NC(N)=NN=C(/C=C/c1ccc([N+](=O)[O-])o1)/C=C/c1ccc([N+](=O)[O-])o1 | -3% (active) | 56.2% | 6% (inactive) | 99.3% (active) | 38.8% (active) | -3% (inactive) | 99.5% (active) | 102% (active) | 96% (active) |
| CN(C)CCOC(c1ccccc1)c1ccc(Br)cc1 (stereo not drawn) | 4.6% (inactive) | 5.4% | 95% (active) | -92.2% (inactive) | -4.6% (inactive) | 12.6% (inactive) | 29.9% (inactive) | 55.5% (active) | 5.7% (inactive) |
| CC(C)Cc1ccc(CC(=O)O)cc1 | -0.7% (inactive) | -0.2% | 0.2% (inactive) | -11.5% (inactive) | -13.7% (inactive) | -1.8% (inactive) | -3.5% (inactive) | 4.2% (inactive) | -8% (inactive) |
| O=S(=O)(O)c1ccc2c(N=Nc3ccc(S(=O)(=O)O)c4ccccc34)c(O)c(S(=O)(=O)O)cc2c1 | 0.7% (inactive) | 0.1% | 2.6% (inactive) | 0% (inactive) | 11.5% (inactive) | -3.9% (inactive) | 2.8% (inactive) | 19.3% (inactive) | 6.8% (inactive) |
| CC(C)Cc1ccc(C(C)C(=O)OCc2ccccn2)cc1 (stereo not drawn) | -0.2% (inactive) | 1.5% | -0.3% (inactive) | -24% (inactive) | -19.1% (inactive) | 0.1% (inactive) | 22.8% (inactive) | 40.9% (inactive) | 19.1% (inactive) |
| O=C1Cc2cc(Cl)ccc2N1 | -0.3% (inactive) | -1.5% | 1% (inactive) | 4.9% (inactive) | 2.8% (inactive) | 3.9% (inactive) | 8.4% (inactive) | -9.4% (inactive) | 2.7% (inactive) |
| O=C(Nc1ccc(Oc2ccc(Cl)cc2)c(Cl)c1)c1cc(I)cc(I)c1O | 6.2% (inactive) | 1.3% | 0.2% (inactive) | 122% (active) | 109% (active) | 29.8% (active) | 128% (active) | 161% (active) | 102% (active) |
